Screening data deposited in PubChem BioAssay by National Center for Advancing Translational Sciences (NCATS).
This is a sample that favours compounds with a hit; in the whole collection about 2.7% have one here.
a7 integrin act = activators of alpha7 integrin expression for muscular dystrophy. actives 0.064% (n = 350,000). Potency, µM (series often up to 38.3 µM), inactives show at the highest dose activation, usual class: activators. alpha7betagal myoblasts, beta-gal FDG fluorescence, 48 h;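 note: 100% = response of the positive control SU9516; nearly all actives have a fitted effect of over 60% in size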
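Alpha7betagal+/- myoblasts (passage 13) were plated 16-24 hr, then exposed to compounds (1:260 dilution of DMSO stock) for 48 hours at 37C. After MPER lysis, β-galactosidase reporter activity was read as FDG fluorescence (ex 480/em 540) after 30 minutes.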
GLP-1R agonist = activates the human GLP-1 receptor | Potency, µM (doses to about 45.6 µM), inactives show top-dose activation, usual class: activators | AID 624172 | HEK293 GLP-1R CRE-luciferase, luminescence, 4-6 h; cells express a hypersensitive GLP-1R form | P43220 | actives 0.007% (n = 380,000); note: % of control where 0% means no effect
Target sequence (P43220 whole entry, looked up): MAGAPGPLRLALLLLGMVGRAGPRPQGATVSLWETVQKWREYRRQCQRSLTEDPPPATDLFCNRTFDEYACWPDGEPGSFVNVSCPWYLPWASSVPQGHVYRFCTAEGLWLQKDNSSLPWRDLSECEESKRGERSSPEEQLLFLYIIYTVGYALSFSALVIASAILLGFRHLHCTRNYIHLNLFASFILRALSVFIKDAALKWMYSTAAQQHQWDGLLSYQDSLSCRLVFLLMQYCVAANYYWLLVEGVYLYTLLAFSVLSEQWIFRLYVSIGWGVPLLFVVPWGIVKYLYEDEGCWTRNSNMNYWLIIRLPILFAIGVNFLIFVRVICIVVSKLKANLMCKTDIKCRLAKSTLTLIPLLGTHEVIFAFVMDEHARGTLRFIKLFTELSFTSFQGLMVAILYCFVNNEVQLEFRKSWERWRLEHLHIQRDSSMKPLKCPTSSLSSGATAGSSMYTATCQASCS
GLP1R inv ag = GLP-1 receptor (human) inverse agonism. HEK293 GLP-1R CRE-luciferase, luminescence, 24 h; GLP-1R form is constitutively active. P43220. AID 624417. Potency, µM (top dose mostly 38.3 µM), without a hit: top-dose activity change, negative = inhibition, most hits filed as inhibitors. actives 1.6% (n = 410,000); note: % is set by controls: 0 for no effect and ±100 for the full control effect; nearly all actives have a fitted effect of over 55% in size
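Seeding at 200 cells/uL, 12 h culture, 24 hr compound treatment, then luciferase reagent and a luminescence read; cells are HEK293 stably expressing a constitutively active GLP-1R plus cAMP-responsive luciferase.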
HEK293 tox = cytotoxicity in counter-screen for GLP-1R inverse agonists; HEK293 cAMP-luciferase reporter cells, luminescence, 24 h; Potency, µM (doses to about 38.3 µM), for inactives: at the highest dose activity change, negative = inhibition, most hits filed as inhibitors; actives 0.13% (n = 410,000); AID 624418;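 note: loss of luciferase light is scored as toxicity; % is set by controls: 0 for no effect and ±100 for the full control effect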
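Step one: seed cells (200 cells/uL, DMEM with 10% Nu serum, 1% pen-strep). Step two: 12-hour incubation at 37 deg C. Step three: pin 23 nL compound, incubate 24 hr. Step four: add luciferase reagent, read luminescence 12 min later.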
BRCA1 expr up = increases BRCA1 expression. actives 1.1% (n = 380,000). MCF7-BRCA1-FFLuc reporter, luminescence, 48 h; response scale: scaled: vehicle 0%, 10 µM genistein 100%. AID 624202. Potency, µM (highest dose often 46.1 µM), without a hit: top-dose activation, actives largely listed as activators; note: nearly all actives have a fitted effect of over 80% in size
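MCF7 cells carrying a BRCA1-firefly luciferase reporter (2000 cells/well, phenol-red free MEM) were attached for 2 h at 37 °C, then given compounds for 48 h. Luminescence was read 15 min after luciferase reagent; activity normalized to genistein (10 microM) and DMSO.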
* marks the source's active call; other numbers are inactive results; ? = inconclusive; / = no result shown; ! = not confirmed by another sample; [ ] = remark or other dose. Calls come from the whole dose curve; as a rule, active = well fitted curve in the direction sought with a large enough effect; inconclusive = small, poorly fitted or top-dose-only effect, or another doubt; inactive = no such curve, though single readings can be large; an effect the other way counts as inactive or inconclusive. Potency is the fitted concentration of half-maximal effect.

SMILES	a7 integrin act	GLP-1R agonist	GLP1R inv ag	HEK293 tox	BRCA1 expr up
COc1ccc(-n2c(SCC(=O)NCc3ccc(F)cc3)nc3c([nH]c4ccccc43)c2=O)cc1	/	4%	15%	-4%	3%
CCN(CC)S(=O)(=O)c1nnc(NC(=O)c2ccc(Br)cc2)s1	/	/	-3%	-11%	/
CCc1ccc(OCC(=O)Nc2ccc(S(=O)(=O)N3CCCC3)cc2)c(Br)c1	-3%	-17%	-2%	-28%	4%
COc1cc(OC)c(-c2c3cc(O)c(=O)cc-3oc3cc(O)c(O)cc23)cc1OC	-67%	-3%	4.5µM*	?	-35%
c1ccc(-c2ccc(-c3csnn3)cc2)cc1	9%	-8%	13%	11%	7.9µM*
O=C(NNC(=O)c1ccccc1OCc1ccccc1)c1ccccc1F	12%	15%	?	1%	65%
CC1C(=O)N(Cc2cn(Cc3ccco3)nn2)CCS(=O)(=O)N1Cc1ccc(-c2ccccc2)cc1 (stereo not given)	-5%	1%	-15%	-2%	-39%
Cc1cc2cc(CN(CCN(C)C)C(=S)NCc3ccco3)c(=O)[nH]c2cc1C	-61%	16%	?	-8%	-19%
CC(C)COc1ccc(C(=O)N(CC(=O)Nc2ccccc2C(F)(F)F)Cc2ccco2)cc1	-9%	11%	4.5µM*	?	-57%
COc1ccc(CNc2nc(-c3ccccc3)nn2C(=O)c2ccc([N+](=O)[O-])cc2)cc1	13%	1%	2%	-11%	11µM*
Cc1cccc(-c2ncc(S(=O)(=O)C(C)(C)C)c(N)n2)c1	4%	?	1%	13%	5µM*
CSc1ccccc1OCc1cc(C(=O)NC2CCOC2)no1 (stereo not given)	29%	19%	1%	0%	13µM*
Cc1cc(C)c(Cn2c3ccccc3c3cnn(CC(=O)NC4CCC(C)CC4)c(=O)c32)c(C)c1 (stereo not given)	/	/	-25%	-4%	/
O=C(Cn1cc(SCc2ccccc2)c2ccccc21)N1CCCCCC1	/	/	?	1%	/
COc1ccc(S(=O)(=O)N(CC(=O)Nc2cc(Cl)ccc2C)Cc2ccccc2)cc1OC	/	/	?	-5%	/
Cc1ccc(C)c(N2CCN(C(=S)Nc3ccc4nc(N5CCN(C)CC5)cc(C)c4c3)CC2)c1	-19%	8%	2.5µM*	-14%	-40%
O=C(c1ccccc1)C1CN(c2ccccc2)CC1c1ccc(Cl)cc1 (stereo not given)	30%	-9%	0%	13%	-1%
CC1CCCN(c2nc3ccsc3c(=O)s2)C1 (stereo not given)	8%	27%	9%	6%	13µM*
CN(C(=O)CSc1nnc(COc2ccccc2)o1)c1ccccc1	/	/	-20%	1%	/
Cc1cc(N2CCC(C)CC2)nc(SCC(=O)c2ccccc2)n1	-35%	1%	3.2µM*	1%	0%
COc1ccc(CCNc2ncnc3c2nnn3C)cc1OC	/	/	36%	-6%	/
COc1ccc(N(CC(=O)NCCSc2ccccc2)S(=O)(=O)c2ccccc2)c(OC)c1	37%	2%	10µM*	-1%	-70%
Cc1ccc(C)c(N2CCN(C(=O)CSCc3ccccc3Cl)CC2)c1	/	/	?	4%	/
O=C(Nc1ccc2c(c1)OCO2)c1cncc(Br)c1	0%	1%	0%	6%	10µM*
CN(C)c1cccc(N(C)C)c1CNC(=O)NC(=O)c1c(F)cccc1F	33%	-4%	10µM*	2%	-9%
SMILES	a7 integrin act	GLP-1R agonist	GLP1R inv ag	HEK293 tox	BRCA1 expr up
CCN(CC)S(=O)(=O)c1ccc(NC(=S)NC(=O)CC(C)C)cc1	0%	0%	?	-6%	-15%
O=C(CNc1ccc(Br)cc1)Nc1ccc(S(=O)(=O)N2CCCC2)cc1	-8%	-15%	10µM*	-27%	-25%
Cc1nc(-c2cc(-c3nc(-c4ccc(C(F)(F)F)cc4)no3)no2)cs1	0%	-5%	10%	9%	-2%
CCN1CCN(c2cc(C)c3cc(NC(=S)N4CCOCC4)ccc3n2)CC1	-39%	2%	?	?	-23%
Cc1cc(OCCN2CCC(Cc3ccccc3)CC2)ccc1[N+](=O)[O-]	-47%	-5%	11µM*	?	1%
Clc1cccc2sc(N3CCCC3)nc12	-1%	6%	21%	5%	?
Cc1ccc(NC(=O)c2cc(C)on2)cc1	7%[7.66 µM]	-7%	-8%	-22%	5µM*
Cc1ccc(C)c(N2CCN(CCCNC(=O)Cn3cccc3C(=O)c3ccccc3)CC2)c1	-56%	-2%	5µM*	3%	-59%
COc1cc(/C=C/c2cc(C(=O)O)c3ccccc3n2)ccc1OC(F)F	13%	1%	7%	6%	2.5µM*
CCOc1ccc(CNC(=O)C2CCN(Cc3cc4ccccc4n3Cc3ccccc3C)CC2)cc1	/	/	7.1µM*	6%	/
O=C(COc1ccccc1C(=O)Nc1cccc(F)c1)Nc1ccc(Br)cc1	/	/	/	/	-11%
CC(C)C(=O)NC(Nc1cccc2cccnc12)C(Cl)(Cl)Cl (stereo not given)	-24%	-7%	?	0%	-36%
Cc1scc(C(=O)N/N=C/c2ccc(Cl)s2)c1C	9%	0%	?	-22%	7.1µM*
Cc1cc(N2CCN(C)CC2)nc2ccc(NC(=O)c3ccc(Br)o3)cc12	-26%	8%	?	?	24%
Cc1ccc(CNC(=O)c2cnc(N(C)C)nc2)cc1	/	/	-7%	0%	/
Nc1nc(-c2cccc(F)c2)cs1	-17%	12%	6%	-3%	11µM*
Cc1ccc(Cl)cc1NC(=O)Cn1nnc2sc3c(c2c1=O)CCC(C(C)(C)C)C3 (stereo not given)	/	/	-8%	6%	/
Cc1ccc(OCc2nnc(SCC(=O)c3ccccc3)n2-c2ccccc2)cc1	?	7%	-15%	-25%	-50%
Nc1c(-c2nc(-c3cccs3)no2)nnn1-c1ccccc1Cl	/	/	3%	5%	/
O=C(Nc1ccc(OCC(=O)N2CCC(Cc3ccccc3)CC2)cc1)c1ccco1	-22%	-6%	0%	-2%	-5%
COc1cccc(C(=O)NCC(c2ccc(N(C)C)cc2)N2CCCC2)c1OC (stereo not given)	/	/	7%	3%	/
Oc1ccc(Br)cc1/C=N/NC(=S)NCCc1ccccc1	-38%	18%	?	39%	-76%
COc1ccc(Cn2c(CNS(=O)(=O)c3ccc(Cl)s3)nc3cccnc32)cc1	/	/	-15%	-6%	/
CCc1cccc(OCC(=O)Nc2ccc(C)c(S(=O)(=O)N3CCCCCC3)c2)c1	-40%	7%	5µM*	7%	-59%
CN1CCC(C(=O)N2CCCC(C(=O)c3ccc4c5c(cccc35)CC4)C2)CC1 (stereo not given)	0%	-1%	8.9µM*	-8%	-19%
